Read-out in assay [1]: Vascular endothelial growth factor receptor 2 (Homo sapiens) (UniProt P35968)
Briefly: BSK_4H_VEGFRII: BioMAP Diversity Plus: 4H Assay for Vascular endothelial growth factor receptor 2 (VEGFR2) Biomarker Activity (AID 2283031). The note with it: primary human endothelial cells (HUVEC); actives raise or lower the signal. The essentials: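 HUVEC (human primary), 4H system; 24 h post-dose; VEGFRII by ELISA; bidirectional curve fit vs DMSO baseline; gain or loss of signal scored.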

Read-out in assay [2]: Human Leukocyte Antigen - DR isotype (HLADR), HLA-DRA (gene 3122)
Briefly: BSK_BE3C_HLADR: BioMAP Diversity Plus: BE3C Assay for Human Leukocyte Antigen - DR isotype (HLADR) Biomarker Activity (AID 2283032). The note with it: primary human bronchial epithelial cells; actives raise or lower the signal. The procedure, abridged:
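BioMAP BE3C format: human bronchial epithelium, 24 h compound treatment, ELISA detection of HLA-DR, with bidirectional analysis relative to DMSO.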

Read-out in assay [3]: Vascular cell adhesion molecule 1 (VCAM1), VCAM1 (gene 7412)
Kind of assay: BSK_4H_VCAM1: BioMAP Diversity Plus: 4H Assay for Vascular cell adhesion molecule 1 (VCAM1) Biomarker Activity (AID 2283033).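 As to outcome: cell-surface VCAM-1 protein measured by ELISA.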 The note with it: primary human endothelial cells (HUVEC); actives raise or lower the signal. The procedure, abridged:
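In this human endothelial (HUVEC) system, biomarker ELISA was run 24 h after compound addition, and total protein in parallel wells was assessed by SRB at 560 nm; DMSO served as negative control.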

Read-out in assay [4]: Interferon-gamma inducible Protein 10 (IP10), CXCL10 (gene 3627)
Briefly: BSK_BE3C_IP10: BioMAP Diversity Plus: BE3C Assay for Interferon-gamma inducible Protein 10 (IP10) Biomarker Activity (AID 2283034). The note with it: primary human bronchial epithelial cells; actives raise or lower the signal. The essentials:
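BE3C cells (human bronchial epithelial, primary); 24 h exposure; ELISA for IP-10; DMSO-referenced bidirectional fit.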

Read-out in assay [5]: Monokine induced gamma interferon (MIG), CXCL9 (gene 4283)
Briefly: BSK_BE3C_MIG: BioMAP Diversity Plus: BE3C Assay for Monokine induced gamma interferon (MIG) Biomarker Activity (AID 2283035).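 As to outcome: MIG protein measured by ELISA in BE3C cultures after 24 h of dosing.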 The note with it: primary human bronchial epithelial cells; actives raise or lower the signal. The procedure, abridged: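 ELISA quantified MIG after 24 h exposure of primary bronchial epithelial cultures, analysed in both directions relative to DMSO. Cytotoxicity tracked in parallel cultures by sulforhodamine B staining.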

Read-out in assay [6]: Plasminogen activator inhibitor-1 (PAI1), SERPINE1 (gene 5054)
Briefly: BSK_BE3C_PAI1: BioMAP Diversity Plus: BE3C Assay for Plasminogen activator inhibitor-1 (PAI1) Biomarker Activity (AID 2283037). The note with it: primary human bronchial epithelial cells; actives raise or lower the signal. The procedure, abridged:
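In this multiplexed primary-cell system, bronchial epithelial cells receive test chemical and are sampled at 24 h. PAI-1 is read by ELISA, with DMSO serving as negative control for bidirectional fitting.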

Read-out in assay [7]: Urokinase-type plasminogen activator receptor (uPAR), PLAUR (gene 5329)
Briefly: BSK_BE3C_uPAR: BioMAP Diversity Plus: BE3C Assay for Urokinase-type plasminogen activator receptor (uPAR) Biomarker Activity (AID 2283039).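 As to outcome: uPAR protein level measured by ELISA on the cells; cells exposed to compound for one day before measurement.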 The note with it: primary human bronchial epithelial cells; actives raise or lower the signal. The procedure, abridged: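 Chemically treated human bronchial epithelial cells (lung primary) are assayed for uPAR by ELISA after 24 h, with data fitted in both directions using DMSO as negative control.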

Read-out in assay [8]: Interleukin-6 (IL6), IL6 (gene 3569)
Kind of assay: BSK_CASM3C_IL6: BioMAP Diversity Plus: CASM3C Assay for Interleukin-6 (IL6) Biomarker Activity for (AID 2283040). The note with it: primary human coronary artery smooth muscle cells; actives raise or lower the signal.

Read-out in assay [9]: Transforming growth factor beta 1 (TGFb1), TGFB1 (gene 7040)
Briefly: BSK_BE3C_TGFb1: BioMAP Diversity Plus: BE3C Assay for Transforming growth factor beta 1 (TGFb1) Biomarker Activity (AID 2283036;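 as to outcome: TGF-b1 protein level measured by ELISA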). The note with it: primary human bronchial epithelial cells; actives raise or lower the signal. The essentials:
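TGF-b1 measured via ELISA, 24 h after chemical dosing of human bronchial epithelial cells (BE3C). Overt cytotoxicity assessed in parallel by SRB (0.1%, TCA-fixed, 560 nm); analysis bidirectional relative to DMSO.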

Read-out in assay [10]: urokinase plasminogen activator (uPA), PLAU (gene 5328)
Briefly: BSK_BE3C_uPA: BioMAP Diversity Plus: BE3C Assay for urokinase plasminogen activator (uPA) Biomarker Activity (AID 2283038).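 Also: uPA protein level quantified by ELISA in cell cultures; uPA read one day after compound addition.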 The note with it: primary human bronchial epithelial cells; actives raise or lower the signal. The essentials:
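ELISA read-out of uPA in human lung primary bronchial epithelial cultures, 24 h post-dosing. Gain or loss of signal fitted bidirectionally relative to DMSO baseline; cytotoxicity checked in parallel cultures via SRB total protein stain.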

Active and inactive are the calls of the source. The calls were made as follows: active = hit-call score of the fitted dose curve at least 0.9, where 1 is the maximum; inactive = score below 0.9.

For the molecule `Nc1ccn([C@@H]2O[C@H](CO)[C@@H](O)[C@@H]2O)c(=O)n1`, the result in assay [1], in assay [2], in [3], in assay [4], in assay [5] and in assay [6] was inactive. Also, the result in assay [7] and in assay [8] was inactive.
As to `CC1(C)C(=O)N(Cl)C(=O)N1Cl`, the result in assay [1], in [2], in [3], in [4], in assay [5] and in assay [6] was inactive. The result in assay [7] and in assay [8] was inactive.
Consider `OCc1ccccc1`, for which the outcome in assay [2], in [3], in assay [4], in [5], in [9] and in assay [6] was inactive. In addition, the result in assay [7] and in assay [8] was inactive.
As to `Cn1c(=O)c2[nH]cnc2n(C)c1=O`, the result in assay [1], in assay [2], in assay [3], in [4], in assay [5] and in assay [6] was inactive. For the same molecule, the result in assay [7] and in assay [8] was inactive.
With `CCCCCCCC/C=C\CCCCCCCC(=O)OC[C@@H](O)[C@H]1OC[C@H](O)[C@H]1O`, the result in assay [2], in assay [3], in assay [4], in assay [5], in assay [9] and in assay [6] was inactive. Moreover, the result in assay [10], in assay [7] and in assay [8] was inactive.
`CCN(CC)C(=S)SSC(=S)N(CC)CC`: the AC50 in [2] was 8.96 µM (active); in assay [3], 32.4 µM (active); in assay [4], 25.5 µM (active); in assay [5], 32.3 µM (active); in [9], 17.9 µM (active); in assay [6], 27.9 µM (active). Moreover, in [7], the AC50 is 22.6 µM (active). Moreover, the outcome in [8] was inactive.
As for `CCc1cccc(CC)c1N`, the result in assay [2], in assay [3], in assay [4], in assay [5], in assay [9] and in [6] was inactive. For the same molecule, the result in assay [7] and in assay [8] was inactive.
`O=C(NO)C1(NS(=O)(=O)c2ccc(Oc3ccc(F)cc3)cc2)CCOCC1`: the outcome in assay [2], in assay [3], in [4], in assay [5], in assay [9] and in [6] was inactive. Moreover, the result in assay [10], in [7] and in assay [8] was inactive.
Consider `CCCCCCCCCCCCCCCCOS(=O)(=O)O`, for which the result in assay [1], in [3], in assay [5] and in assay [8] was inactive. Also, the AC50 in assay [2] is 15.1 µM (active); in [4] it was 10.5 µM (active); in assay [6] it was 15.1 µM (active); in [7], 16.1 µM (active).
As to `OC(Cn1cncn1)(Cn1cncn1)c1ccc(F)cc1F`, the result in [1], in assay [2], in assay [3], in assay [4], in assay [5] and in assay [6] was inactive. In addition, the result in assay [7] and in assay [8] was inactive.
As to `c1ccc2ncccc2c1`, the result in [2], in assay [3], in assay [4], in assay [5], in [9] and in [6] was inactive. The outcome in [10], in [7] and in assay [8] was inactive.
Regarding `CCCCCCCC1CCC(=O)O1` (stereo unspecified), the outcome in assay [1], in assay [2], in assay [3], in [4], in [5] and in assay [6] was inactive. In addition, the result in [7] and in assay [8] was inactive.
As for `CCCCCOC(C)=O`, the result in [2], in [3], in assay [4], in assay [5], in assay [9] and in assay [6] was inactive. Moreover, the outcome in assay [10], in assay [7] and in assay [8] was inactive.
As to `CCn1nc(C)c2c1C(=O)NCC(c1ccc(O)cc1)=N2`, the result in [2], in assay [3], in assay [4], in assay [5], in assay [9] and in [6] was inactive. The outcome in assay [10], in [7] and in [8] was inactive.
Regarding `O=C(O)c1ccc2c(c1)nc(C(=O)NC1CCN(C3CC3)CC1)n2Cc1cc(-c2ccc(Cl)s2)on1`, the outcome in assay [1], in assay [2], in [3], in assay [4], in [5] and in assay [6] was inactive. In addition, the result in [10], in assay [7] and in assay [8] was inactive.
Regarding `Cc1ccc(S(=O)(=O)NC(=O)NN2CCCCCC2)cc1`, the result in assay [1], in assay [2], in assay [3], in [4], in assay [5] and in [6] was inactive. For the same molecule, the result in assay [7] and in assay [8] was inactive.
`C[C@@H](Oc1ccc(CNC(=O)c2cccnc2Oc2ccc3c(c2)OCO3)c(F)c1)C(=O)O`: the outcome in assay [2], in assay [3], in assay [4], in assay [5], in assay [6] and in [10] was inactive. The outcome in [7] and in [8] was inactive.
On to `NC(=O)N1c2ccccc2C=Cc2ccccc21`, for which the outcome in [2], in assay [3], in assay [5], in assay [6], in assay [7] and in assay [8] was inactive.
On to `NC(=O)NN=Cc1ccc([N+](=O)[O-])o1`, for which the outcome in assay [2], in assay [3], in assay [4], in assay [5], in assay [6] and in [7] was inactive. Moreover, the result in [8] was inactive.
Turning to `FC(F)(F)COC(OCC(F)(F)F)OCC(F)(F)F`, the result in assay [2], in assay [3], in [4], in assay [5], in [6] and in assay [10] was inactive. Further, the result in [7] and in assay [8] was inactive.
As for `CC[C@H](C)C(=O)O[C@H]1C[C@H](O)C=C2C=C[C@H](C)[C@H](CC[C@@H](O)C[C@@H](O)CC(=O)O)[C@H]21`, the outcome in assay [2], in assay [3], in assay [4], in [5], in [6] and in assay [10] was inactive. Moreover, the result in assay [7] and in assay [8] was inactive.

The values above are taken from PubChem BioAssay (EPA / NIEHS).
